Source: PubChem
NIH3T3 tox = NIH 3T3 cell cytotoxicity. 4.3% of 94,000 active. NIH 3T3 viability, CellTiter-Glo ATP luminescence, 48-72 h. Potency, µM (titrated, usually from 96.7 µM), inactives show at the top dose activity change, negative = cytotoxicity, hits mostly inhibitors; also: potency is read from the fitted curve at half-maximal effect; nearly all actives have a fitted effect of over 55% in size
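NIH 3T3 cells at 400 cells/well received 23 nL of compound by pintool and were incubated 48 or 72 h at 37 °C. Viability was read as ATP-coupled CellTiter-Glo luminescence.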
Luciferase inh = inhibitors of firefly (Photinus pyralis) luciferase; P08659; purified P. pyralis luciferase, luminescence, biochemical; Potency, µM (titrated, usually from 115 µM), most hits filed as inhibitors; 2.5% of 76,000 active; AID 1347043; also: potency is read from the fitted curve at half-maximal effect; nearly all actives have a fitted effect of over 65% in size
Target sequence (P08659 whole entry, looked up): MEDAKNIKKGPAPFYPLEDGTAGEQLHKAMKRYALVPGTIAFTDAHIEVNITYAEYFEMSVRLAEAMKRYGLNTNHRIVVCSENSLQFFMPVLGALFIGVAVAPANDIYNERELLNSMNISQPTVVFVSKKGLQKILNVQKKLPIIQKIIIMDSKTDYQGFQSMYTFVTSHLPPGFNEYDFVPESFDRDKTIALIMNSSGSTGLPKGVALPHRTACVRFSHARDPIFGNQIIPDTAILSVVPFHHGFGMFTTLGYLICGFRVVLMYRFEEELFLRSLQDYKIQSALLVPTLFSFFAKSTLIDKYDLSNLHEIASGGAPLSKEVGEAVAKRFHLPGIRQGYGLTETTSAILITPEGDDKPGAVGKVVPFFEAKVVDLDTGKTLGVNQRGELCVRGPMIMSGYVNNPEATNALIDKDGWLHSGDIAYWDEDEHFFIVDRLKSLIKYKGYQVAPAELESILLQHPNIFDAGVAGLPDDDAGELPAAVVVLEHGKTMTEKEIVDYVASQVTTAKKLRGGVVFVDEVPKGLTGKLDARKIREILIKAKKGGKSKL
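Purified P. pyralis luciferase (10nM final) in 50mM Tris acetate pH 7.5, 10mM Mg acetate, 0.01% Tween-20, 0.05% BSA with 10uM D-luciferin and 10uM ATP. Compounds titrated qHTS. Luminescence imaged on CCD.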
HEK293 viab = cell viability loss counter-screen; HEK-293-SNCA-luc viability, GF-AFC fluorescence, 24 h; Potency, µM (doses to about 57.1 µM), without a hit: at the top dose activity change, negative = cytotoxicity, usual class: cytotoxic; 0.12% of 150,000 active; AID 1671193;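 also: potency is read from the fitted curve at half-maximal effect; 0% = DMSO-treated cells and -100% = medium-only wells without cells; nearly all actives have a fitted effect of over 30% in size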
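HEK-293-SNCA-luc cells (1500/well) plated 24 h, then exposed 24 h to a dilution series; GF-AFC added 30 min at 37C, fluorescence 405/540 nm; normalised to medium-only and DMSO wells, Hill fit.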
IP6K1 inhibitor = inhibitors of human IP6K1; AID 1645851; IP6K1 kinase, ADP-Glo luminescence, 2 h; hits give low values; activity change, % (series mostly up to about 58 µM); 0.81% of 140,000 active; in the data active = activity change below about -25%
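ADP-Glo luminescence measures ADP made by human IP6K1 during a 2 h RT reaction with ATP/IP6 (mix at 1.3 mM/130 uM); top library doses 57.5 and 19.1 uM final.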
SNCA expr inhib = reduces expression of the alpha-synuclein gene; 0.17% of 140,000 active; Potency, µM (top dose mostly 57.2 µM), without a hit: top-dose activity change, negative = inhibition, hits mostly inhibitors; HEK-293 SNCA-luciferase knock-in, luminescence, 24 h;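 also: potency is read from the fitted curve at half-maximal effect; plate controls were DMSO cells for no effect and cell-free wells for full effect; nearly all actives have a fitted effect of over 45% in size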
HEK cytotox = kills HEK 293 cells. HEK 293 viability, ATP luminescence (CellTiter-Glo), 48-72 h. Potency, µM (top dose mostly 115 µM), without a hit: at the highest dose activity change, negative = cytotoxicity, usual class: inhibitors. 6.6% of 94,000 active; also: potency is read from the fitted curve at half-maximal effect; nearly all actives have a fitted effect of over 60% in size
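HEK 293 cells seeded at 250 cells/well were exposed to compound for 48 or 72 hr at 37 degree Celsius. Viability taken as ATP content by CellTiter-Glo luminescence.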
An asterisk follows results filed as active; i = inactive; ? = inconclusive; . = not tested or not shown; [ ] = dose if it differs, or a comment. Sampled rows, rich in hits. Any-hit rate of the full collection: about 7.3%. Unless noted, calls follow the shape of the dose curve; as a rule, active = well fitted curve in the direction sought with a large enough effect; inconclusive = small, poorly fitted or top-dose-only effect, or another doubt; inactive = no such curve, though single readings can be large; an effect the other way counts as inactive or inconclusive. Unless noted, % is scaled to controls: 0 for no effect and ±100 for the full control effect.

SMILES	NIH3T3 tox	Luciferase inh	HEK293 viab	IP6K1 inhibitor	SNCA expr inhib	HEK cytotox
Cn1ncc2c(C(=O)Nc3cccnc3)cc(-c3ccccc3C(F)(F)F)nc21	i	.	.	3	.	i
O=S(=O)(c1ccc(Cl)s1)N1CCC(n2cnnc2C2CC2)CC1	?	i	13%	0	-5%	-15%
C#CCNC(=O)C[C@@H]1c2nc(NC(=O)OCC=C)sc2C[C@@H]2[C@](C)(CO)[C@H](O)CC[C@]21C	i	i	0%	0	-5%	-2%
COc1ccc(-c2noc([C@@H]3Cc4nc[nH]c4CN3C(=O)Nc3ccc(C)cc3)n2)cc1	?	18µM*	?	6	36%[87.6 µM]	?
c1cc(-c2n[nH]c(CNC3CCC4(CCNCC4)CC3)n2)ccn1	-7%	i	-12%	-5	-13%	-1%
CN(Cc1ccc(F)cc1)S(=O)(=O)c1cccc(C(F)(F)F)c1	?	i	17%	-13	34%	?
O=C(Cc1ccccc1F)NC1CCN(c2cc(-c3cccs3)[nH]n2)C1 (configuration not stated)	?	i	-7%	0	-14%	16µM*
Cc1ccc2c(C)c(C(=O)N(C)Cc3noc4c3CCCC4)oc2c1	?	i	0%	6	-4%	45µM*
COc1ncccc1-c1ncc2c(n1)OCCN(c1cccc(C(F)(F)F)c1)C2=O	25µM*	i	-7%[87.6 µM]	-10	1%[87.6 µM]	-16%[172 µM]
CCCNC(=O)N1CCN2C(=O)c3cc(-c4ccccc4F)ccc3NC(=O)[C@@H]2C1	?	i	3%[87.6 µM]	0	-1%[87.6 µM]	100µM*
O[C@@H]1C[C@@H](c2nc(-c3ccc4c(c3)OCO4)no2)N(Cc2ccccn2)C1	-17%[174 µM]	45µM*	-8%[87.6 µM]	22	249%[87.6 µM]	?
O=S(=O)(c1cccc2nsnc12)N1CCC2(CCC2N2CCOCC2)CC1 (configuration not stated)	-5%	.	0%	5	-17%	-9%
O=C(c1ccnc(-c2ccncc2)c1)N1CCCC1	-3%	i	-7%	7	-5%	1%
Cn1ncc2c(C(=O)NCc3cccc(Cl)c3)cc(-c3ccccc3)nc21	-25%	.	-15%	4	4%	-20%
CC1CCCC[C@H]2C(=O)C=C[C@H](O)[C@@H]2CC(=O)O1 (some centres not stated)	.	.	9.5µM*	-2	.	.
COc1cccc(C(=O)N2C[C@H]3CNC(=O)[C@]34CCCC[C@@H]24)c1	-8%	.	-16%	1	-26%	-13%
Cc1cccc(C(=O)N2CCC(N3C(=O)C4(CCCCC4)C3c3ccncc3)CC2)c1 (configuration not stated)	0%	i	1%[12.5 µM]	-7	15%	-3%
CN1CC(=O)N(C2CCNC2)Cc2c(NC3CCOC3)ncnc21 (configuration not stated)	4%	.	13%	-7	-6%	0%
CCc1c(-c2nc(C3CCOC3)no2)[nH]c2ccccc12 (configuration not stated)	?	i	6%	-4	32%	?
Cc1nn(-c2ccccc2)c2c1C(C1CC1)N(C1CN([S+](C)(=O)[O-])C1)C2=O (configuration not stated)	-29%	.	.	12	.	-9%
CC1=C[C@@H](CO)[C@H](C(C)C)C[C@H]1Cc1nnc(Cc2c[nH]c3ccccc23)o1	?	i	-24%[87.6 µM]	-12	?	?
Cc1nn(-c2ccccc2)c2c1C(C1CC1)N(C1CN(C(=O)c3ccccc3Cl)C1)C2=O (configuration not stated)	13µM*	.	.	15	.	?
CC1(C)[C@H](Cc2cc(COc3ccccc3)on2)C[C@@H]1NC1CCC1	32µM*	i	-24%[87.6 µM]	17	22%[87.6 µM]	35µM*
COc1ccc2[nH]c(CN3CCC(CCC(=O)NCc4ccc(F)cc4)CC3)c(C)c2c1	?	i	-16%	1	-11%	28µM*
COc1ccc(-n2cc(-c3ccnc(NCCC4CCCN4C)n3)cn2)cc1 (configuration not stated)	?	?	-2%	8	41%	?
SMILES	NIH3T3 tox	Luciferase inh	HEK293 viab	IP6K1 inhibitor	SNCA expr inhib	HEK cytotox
CCc1nc(CN2CCOC(c3ccc4cc(OC)ccc4c3)C2)no1 (configuration not stated)	?	40µM*	0%	-4	146%	?
Cc1nn(-c2ccccc2)c(C)c1[C@@H]1C=C[C@@H](NCc2ccc(F)cc2)C1	?	?	-10%[87.6 µM]	-3	9%[87.6 µM]	63µM*
CN1C(=O)[C@H]2CN(Cc3c[nH]c4ccccc34)C[C@H]2C1=O	-18%	i	-1%	13	6%	-13%
COc1ccc(CN2CCC3(C2)C(=O)N(Cc2ccccc2)c2ccccc23)cc1 (configuration not stated)	35µM*	i	-22%	10	?	40µM*
CCN1C(=O)COC[C@@H]1[C@H](O)c1ccc(NC(=O)CCc2ccccc2)cc1	-25%[138 µM]	i	-2%[87.6 µM]	-1	5%[87.6 µM]	-27%[172 µM]
CCOc1ccccc1C(=O)N1CCCC2(C1)NC(=O)N(Cc1ccc(Cl)cc1)C2=O (configuration not stated)	?	i	-8%	-12	?	79µM*
COc1ccc(-n2nc(C)c([C@@H]3C=C[C@@H](NCc4ccc(C(C)C)cc4)C3)c2C)cc1	32µM*	25µM*	?	3	-13%[87.6 µM]	32µM*
CN1CCN(C(=O)c2ccc3oc(-c4ccncc4)nc3c2)CC1	-12%[138 µM]	.	12%[87.6 µM]	5	-17%[87.6 µM]	1%[172 µM]
CNC(=O)CCn1ncc2cc(OC3CCc4cccc(-c5ccc(F)cc5)c43)ccc21 (configuration not stated)	?	i	?	-9	?	63µM*
CNC(=O)[C@@H]1CN(Cc2ccc(Cl)cc2F)C[C@H]1CO	-18%	i	-10%	0	-12%	-14%
C[C@]1(CO)[C@H]2Cc3sc(NC(=O)c4ccc(F)cc4)nc3[C@@H](CC(=O)N3CCCCC3)[C@]2(C)CC[C@H]1O	?	i	-11%	-1	7%	?
CN1CCCCCCN(Cc2cn(C)c3ccccc23)[C@H]2CCC[C@H]2C1=O	?	i	-15%	3	-6%	?
CN(C)c1ccc(-c2nnc([C@H]3CCN(Cc4ccccc4)C3)o2)cc1	?	63µM*	-6%[87.6 µM]	27	28%[87.6 µM]	?
CC(C)(C)C(=O)N1CCCC(C(=O)N2CCC(N3Cc4cccn4C3=O)CC2)C1 (configuration not stated)	-17%	.	-4%	0	17%	-18%
Cc1noc(C)c1Cn1cc2c3c(cccc31)[C@H](CC(C)C)N[C@H](C(=O)N1CCOCC1)C2	-21%	i	-3%	14	-4%	?
